# Data taken from PubChem BioAssay (NCATS).
# “And” between values parts separate entries of the source, which are not always exact repeats. Equal values may be shown once. Records with an inconclusive call do not appear. Entries that show only a call come without a potency. A structure can be active in one record and inactive in another. The source made the active and inactive calls. The call rests on the fitted dose curve; in most records, active means well fitted inhibition curve with a large enough effect; inconclusive means small, poorly fitted or top-dose-only effect; inactive means no such curve, though single readings can be large or run the other way.
# Target: M-phase phosphoprotein 8 (Homo sapiens) (UniProt Q99549)
# Experiment: qHTS Validation Assay for Inhibitors for MPP8 Chromodomain Interactions with Methylated Histone Tails (AID 488949); further: nearly all actives have a fitted effect of over 55% in size; on activity change, negative = inhibition: top concentration of the series differs between compounds
# Conditions: AlphaScreen MPP8 binding to H3K9me3 peptide; series mostly up to 57.1 µM; activity change, negative = inhibition: at the top concentration
# Source text: As our understanding of epigenetics expands, it is becoming clear that players in this field are potential targets for drug development. This area of epigenetic therapy has established applications for the treatment of cancer and neurological diseases. We have been involved in this field for a number of years and have performed high-throughput screens to identify the first small molecule inhibitors of protein methyltransferases. These methyltransferases target multiple substrates, and thus regulate many arms of an epigenetic pathway. The methylation of different substrates often generates docking sites for effector proteins that harbor binding domains (chromo, tudor, PHD, MBT and ANK repeats). It has been proposed that the binding sites generated for different proteins by these post-translational modifcations mediate downstream effects on chromatin. Consistent with this theory, di- and tri-methylation of histone H3K9 facilitates the binding of heterochromatin protein HP1. The HP1 protein harbors a chromodomain that is responsible for the methyl-dependent interaction between HP1 and lysine 9 of histone H3. HP1 was first described in flies as a heterochromatin associated protein that can regulate gene silencing. It harbors a chromodomain that binds H3K9me3. In addition, it harbors a chromoshadow domain that interacts with a large number of proteins that are involved in heterochromatin formation and gene repression. There are three highly related HP1 isoforms. All three variants are associated with pericentric heterochromatin and it is not clear whether they have specific or redundant functions. MPP8 is also involved in the repression of gene in euchromatic regions (unpublished data) and like HP1 its chromodomain binds H3K9me3. MPP8 harbors an ankyrin repeat region that is likely involved in binding and recruiting interacting proteins with transcriptional repressive function, much like the chromoshadow domain of HP1 does. We hypothesize that by inhibiting specific protein-protein interactions we will be able to develop compounds that block a single arm of an epigenetic pathway. The specificity attained by blocking a single protein-protein interaction will be far greater than that attained by blocking the enzyme that regulates one of many interactions. Low-affinity protein-protein interactions (Kd in the single- to double-digit micromolar range) such as those discussed here have been very difficult to assay by traditional techniques such as fluorescence polarization or fluorescence resonance energy transfer. We have developed a sensitive chemiluminescence-based assay (Quinn, et al. 2009), which serves as the starting point for this project. The following is a validation assay to identify lead compounds that can block methyl-dependent protein-protein interactions (specifically MPP8), which can be used as probes to analyze these methyl-driven interactions and perhaps even developed into targeted epigenetic therapies. Assay Provider: Mark T. Bedford, MD Anderson Screening Center PI: Austin, C.P. Screening Center: NIH Chemical Genomics Center [NCGC]
# To each well, 2 uL of MPP8 protein (final 50 nM) and 1 uL biotinylated histone peptide trimethylated at Lys9 [b-H3(1-18)K9me3] (final 50 nM) was added in 1x PBS buffer, pH 7.4, containing 0.01% Tween-20 using a nanoliter dispenser. Formation of a protein-peptide complex proceeded at room temperature for 30 min. A Kalypsys pin-tool was employed to transfer 23 nL of library compound solution in DMSO to each well. Aurintricarboxylic acid (ATA) was used as an intraplate control with a 12-point titration in duplicate. Following a 30 min incubation of the protein-peptide complex with compounds at room temperature, a mixture of 40 ug/mL each streptavidin-coated donor and nickel chelate acceptor AlphaScreen beads (final 10 ug/mL) was added in a 1 uL dispense for a final volume of 4 uL. Plates were incubated protected from the light for 30 min at room temperature. […]
# Potency means the concentration at half of the fitted maximal effect.
# Sequence of M-phase phosphoprotein 8 (Homo sapiens) (Q99549 whole entry, looked up): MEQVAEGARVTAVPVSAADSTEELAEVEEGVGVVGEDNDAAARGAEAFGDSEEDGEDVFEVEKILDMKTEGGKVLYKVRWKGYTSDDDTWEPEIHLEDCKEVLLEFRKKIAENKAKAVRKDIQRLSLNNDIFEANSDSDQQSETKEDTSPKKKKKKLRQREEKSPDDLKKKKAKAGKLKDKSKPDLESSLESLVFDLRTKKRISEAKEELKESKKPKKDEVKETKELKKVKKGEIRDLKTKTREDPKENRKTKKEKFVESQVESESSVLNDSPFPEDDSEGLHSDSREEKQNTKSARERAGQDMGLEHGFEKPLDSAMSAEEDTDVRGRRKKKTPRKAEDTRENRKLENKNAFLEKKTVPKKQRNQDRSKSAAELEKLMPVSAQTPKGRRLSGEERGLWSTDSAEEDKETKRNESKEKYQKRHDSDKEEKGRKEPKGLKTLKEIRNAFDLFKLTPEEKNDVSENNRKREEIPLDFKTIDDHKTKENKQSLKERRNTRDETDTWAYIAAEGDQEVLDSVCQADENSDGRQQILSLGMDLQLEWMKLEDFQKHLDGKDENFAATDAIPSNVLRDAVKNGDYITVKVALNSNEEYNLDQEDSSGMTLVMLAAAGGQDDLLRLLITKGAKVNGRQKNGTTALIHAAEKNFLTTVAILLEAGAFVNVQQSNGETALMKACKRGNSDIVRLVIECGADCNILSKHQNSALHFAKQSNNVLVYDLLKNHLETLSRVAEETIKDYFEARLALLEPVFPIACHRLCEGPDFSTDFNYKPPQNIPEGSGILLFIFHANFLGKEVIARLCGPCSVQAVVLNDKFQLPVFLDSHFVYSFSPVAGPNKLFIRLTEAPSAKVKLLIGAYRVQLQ
Compound,Potency,"activity change, negative = inhibition"
Oc1ccc(-c2nc(-c3ccc(F)cc3)c(-c3ccncc3)[nH]2)cc1,31.6 µM (active) and inactive,–
O=c1c(O)c(-c2ccc(O)cc2O)oc2cc(O)cc(O)c12,39.8 µM (active),–
C[C@@H](N)C1CCC(C(=O)Nc2ccncc2)CC1 (some centres undefined),inactive,–
OC(CN1CCN(c2cccc(Cl)c2)CC1)C(c1ccccc1)c1ccccc1 (centres undefined),–,7.77% (inactive)
COc1cc2nc(N3CCN(C(=O)C4CCCO4)CC3)nc(N)c2cc1OC (centres undefined),inactive,–
Nc1nc(OCc2ccccc2)c2[nH]cnc2n1,inactive,–
Cc1cccc(C#Cc2ccccc2)n1,inactive,–
NCCCCNCCCN,inactive,–
NNc1nncc2ccccc12,inactive,–
CCOC(=O)C(C)Oc1cccc2c(=O)n(CC(=O)Nc3ccc4c(c3)OCCO4)ccc12 (centres undefined),–,-1.24% (inactive)
Cc1nc2n(c(=O)c1CCN1CCC(c3noc4cc(F)ccc34)CC1)CCCC2,–,-1.07% [at 114 µM] (inactive)
CC1(C)NC(=O)N(c2ccc([N+](=O)[O-])c(C(F)(F)F)c2)C1=O,inactive,–
O=C(CCc1ccc(O)cc1)c1c(O)cc(O)cc1O,inactive,–
Nc1ccn([C@@H]2O[C@H](CO)[C@@H](O)C2O)c(=O)n1 (some centres undefined),–,11.6% (inactive)
CC1(C)C(=O)N(CCN2CCC(C(=O)c3ccc(F)cc3)CC2)c2ccccc21,inactive,–
O=C(c1ccccc1)c1ccc2n1CCC2C(=O)O (centres undefined),inactive,–
CNC[C@H](O)c1ccc(O)c(O)c1,–,15.7% [at 114 µM] (inactive)

Compound,Potency,"activity change, negative = inhibition"
CC(C)c1ccc2c(c1)c(SC(C)(C)C)c(CC(C)(C)C(=O)O)n2Cc1ccc(Cl)cc1,inactive,–
O=C1c2c(O)cc(O)cc2OC(c2ccc(O)c(O)c2)C1O (centres undefined),inactive,–
O=c1cc(N2CCOCC2)oc2c(-c3ccccc3)cccc12,–,14% [at 114 µM] (inactive)
CN(C)CCCC1(c2ccc(F)cc2)OCc2cc(C#N)ccc21 (centres undefined),inactive,–
CCN(CC)C(=S)SSC(=S)N(CC)CC,10 µM (active) and inactive,–
O=c1c(O)c(-c2cc(O)c(O)c(O)c2)oc2cc(O)cc(O)c12,6.31 µM (active) and 8.44 µM (active),–
O=Nc1c(-c2c(O)[nH]c3cc(Br)ccc23)[nH]c2ccccc12,3.55 µM (active) and 5.97 µM (active),–
O=C(NCC1CCCCN1)c1cc(OCC(F)(F)F)ccc1OCC(F)(F)F (centres undefined),–,-2.09% [at 114 µM] (inactive)
O=C1c2ccccc2-c2n[nH]c3cccc1c23,inactive,–
O=C1NC(=O)C(c2ccccc2[N+](=O)[O-])=C1Nc1ccc(O)c(Cl)c1,56.2 µM (active),–
C[C@H](Cc1ccc(O)c(O)c1)[C@@H](C)Cc1ccc(O)c(O)c1,25.1 µM (active) and 23.8 µM (active),–
COc1ccccc1N1CCN(CCN(C(=O)C2CCCCC2)c2ccccn2)CC1,inactive,–
COc1cc2c(cc1OC)C1CC(=O)C(CC(C)C)CN1CC2 (centres undefined),–,-1.89% (inactive)
O=C(O)c1cccnc1Nc1cccc(C(F)(F)F)c1,–,8.15% (inactive)
CC(=O)O[C@H]1C(=O)[C@@]2(C)C([C@H](OC(=O)c3ccccc3)[C@]3(O)C[C@H](OC(=O)[C@H](O)[C@@H](NC(=O)c4ccccc4)c4ccccc4)C(C)=C1C3(C)C)[C@]1(OC(C)=O)CO[C@@H]1C[C@@H]2O (some centres undefined),inactive,–
NC(=NCc1ccccc1)NC(=O)c1nc(Cl)c(N)nc1N,inactive,–
Nc1nc(N)c(N=O)c(OCC2CCCCC2)n1,–,-8.97% (inactive)
